Measured values reported in PubChem BioAssay AID1347414 (National Center for Advancing Translational Sciences (NCATS), 2020).
Inconclusive results are not listed. Calls of active or inactive are those of the source. The call rests on the fitted dose curve; in most records, active means well fitted inhibition curve with a large enough effect; inconclusive means small, poorly fitted or top-dose-only effect; inactive means no such curve, though single readings can be large or run the other way.

Assay: qHTS to identify inhibitors of the type 1 interferon - major histocompatibility complex class I in skeletal muscle: Secondary screen by immunofluorescence; further: nearly all actives have a fitted effect of over 70% in size;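 on activity change, negative = inhibition: digitonin at 100 µM served as the cytotoxic control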
Details: C25cl48 myoblasts, IFN-b induced HLA-ABC immunofluorescence, 24 h; series mostly up to 49.8 µM; activity change, negative = inhibition: at the top concentration
Summary of the method: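 Immortalized human myoblasts C25cl48 were stimulated with 4.0 ng/ml IFN-beta and exposed to an 11-point 1:3 compound titration, top 50 uM, for 24 h at 37 C. They were then fixed and immunostained for HLA-ABC, and quantified by laser scanning cytometry.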
On the % scale 0 is the no-effect control and ±100 the full control effect; potency means the concentration at half of the fitted maximal effect.

Potency, active:
CC(C)C[C@H](NC(=O)CNC(=O)c1cc(Cl)ccc1Cl)B1OC(=O)CC(CC(=O)O)(C(=O)O)O1 (some centres not stated) 0.814 µM
COc1cccc2nc(-c3cccs3)nc(NN3C(=O)C=C(C)C3=O)c12 1.82 µM
Cc1cnc(Nc2ccc(N3CCN(C)CC3)cc2)nc1Nc1cccc(S(=O)(=O)NC(C)(C)C)c1 3.64 µM
CC(C)c1cnn2c(NCc3ccccc3)cc(N[C@@H](CO)[C@H](O)CO)nc12 0.914 µM
CC(C)CC(=O)Nc1n[nH]c2c1CN(C(=O)C1CCN(C)CC1)C2(C)C 0.23 µM
N#CCC1(n2cc(-c3ncnc4[nH]ccc34)cn2)CN(C2CCN(C(=O)c3ccnc(C(F)(F)F)c3F)CC2)C1 1.29 µM
CCc1c(O)cc(O)c(C(=O)c2ccc(OCCN3CCOCC3)c(OC)c2)c1CC(=O)N(CCOC)CCOC 0.814 µM
CN1CCN(c2cccc(Nc3nc4c(-c5ccc(S(C)(=O)=O)cc5)cccn4n3)c2)CC1 1.82 µM
O=[N+]([O-])c1ccc2c(c1)S(=O)(=O)C=C2 1.82 µM
COc1cccc2c1C(=O)c1c(O)c3c(c(O)c1C2=O)C[C@@](O)(/C(CO)=N/NC(=O)CCCCCN1C(=O)C=CC1=O)C[C@@H]3O[C@H]1C[C@H](N)[C@H](O)[C@H](C)O1 1.02 µM
CCN1CCN(Cc2ccc(NC(=O)Nc3ccc(Oc4cc(NC)ncn4)cc3)cc2C(F)(F)F)CC1 1.62 µM
CC(=O)Nc1ccc([C@H](C)C(=O)Nc2ncc(C(C)C)s2)cc1 1.62 µM
OC1CCC(Oc2cccc3cnc(Nc4ccc5nc[nH]c5c4)nc23)CC1 (configuration not stated) 1.02 µM
NC(=O)c1cnc2[nH]ccc2c1NC1C2CC3C[C@H]1CC(O)(C3)C2 (some centres not stated) 0.458 µM
N#CC[C@H](C1CCCC1)n1cc(-c2ncnc3[nH]ccc23)cn1 0.458 µM
CNC(=O)c1ccc(Nc2ncc(C(F)(F)F)c(NCc3nccnc3N(C)S(C)(=O)=O)n2)cc1 6.47 µM
CN(C)C/C=C/C(=O)Nc1ccc(C(=O)N2CCC[C@@H](Nc3ncc(Cl)c(-c4c[nH]c5ccccc45)n3)C2)cc1 0.23 µM
Cc1ccc([N+](=O)[O-])cc1S(=O)(=O)N(C)/N=C/c1cnc2ccc(Br)cn12 0.162 µM
Nc1nc(Nc2ccc(S(N)(=O)=O)cc2)nn1C(=O)c1c(F)cccc1F 2.05 µM
CCOc1cc2ncc(C#N)c(Nc3ccc(F)c(Cl)c3)c2cc1NC(=O)/C=C/CN(C)C 4.58 µM
COC(=O)c1nc(Cl)c(Cl)nc1N 5.76 µM
Cc1cc(O)c(-c2ccc([C@@H](C)CN)cc2)c2c1[nH]c(=O)c1sccc12 0.0182 µM
CC1(C)CC(=O)c2c(C(F)(F)F)nn(-c3ccc(C(N)=O)c(NC4CCC(O)CC4)c3)c2C1 (configuration not stated) 0.0324 µM
COc1cccc2c1C(=O)c1c(O)c3c(c(O)c1C2=O)C[C@@](O)(C(C)=O)C[C@@H]3O[C@H]1C[C@H](N)[C@H](O)[C@H](C)O1 0.458 µM
CC(=O)NCC(=O)N1[C@@H]2CC[C@H]1c1ccc(Nc3ncc(C(F)(F)F)c(NC4CCC4)n3)cc12 14.5 µM
C=CC(=O)N1CCc2ccc(-n3c(=O)ccc4cnc5ccc(-c6cnn(C)c6)cc5c43)cc21 2.89 µM

Activity change, negative = inhibition, inactive:
CCCCC(=O)O[C@]1(C(=O)CO)[C@@H](C)C[C@H]2[C@@H]3CCC4=CC(=O)C=C[C@]4(C)[C@@]3(F)[C@@H](O)C[C@@]21C -22.8%
Cc1cc2c(cc1CC(=O)c1sccc1S(=O)(=O)Nc1onc(C)c1Cl)OCO2 11%
CCC(=C/[C@H](C)C/C=C/C(C)=C/[C@@H](C)C(=O)[C@@H](C)[C@H](O)[C@@H](C)C/C(C)=C/C(=O)O)/C=C/[C@@H]1OC(=O)C=C[C@@H]1C -89.2%
O=c1[nH]c2cc(Cl)ccc2c(O)c1-c1ccc(Oc2ccccc2)cc1 -1.08%
CCCC(=O)O[C@]1(C(=O)CO)CC[C@H]2[C@@H]3CCC4=CC(=O)CC[C@]4(C)[C@H]3[C@@H](O)C[C@@]21C -0.267%
CO[C@H]1C(=O)[C@]2(C)[C@@H](OC)C[C@H]3OC[C@@]3(OC(C)=O)[C@H]2[C@H](OC(=O)c2ccccc2)[C@]2(O)C[C@H](OC(=O)[C@H](O)[C@@H](NC(=O)OC(C)(C)C)c3ccccc3)C(C)=C1C2(C)C 2.93%
